Test results from PubChem BioAssay AID2391 (Southern Research Specialized Biocontainment Screening …, 2010).
In all, about 310,000 compounds went through this assay and about 410 (0.13%) were called active. About 2% were inconclusive and are not listed. The rule behind the calls is not given here. Only a sample is shown. Potency and affinity values are given separately.

experiment: RSV antiviral activity via CPE protection, HEp-2 cells, primary 10 µM value included (AID 2391); details: RSV-induced CPE inhibition, at 10 µM, stronger effect = higher value

CPE inhibition, inactive:
CC1CCN(C(=O)CCc2nnc3ccc(NCCCN4CCCC4=O)nn23)CC1 2.33%
COC(=O)c1ccc(COC(=O)CNC(=O)c2ccc(-c3ccccc3)cc2)cc1 3.63%
COc1ccc2oc(C(=O)NCCC(C)C)c(C)c2c1 3.36%
Cc1nc2ccccc2nc(C)c1=NOCc1ccc(C#N)cc1 3.19%
Cc1nc2ccccc2nc(C)c1=NOCc1cccc(Cl)c1 3.77%
CCNC(=O)CC1C(=O)N(c2ccc(F)cc2)C(=S)N1CCc1ccncc1 (stereo not given) -1.58%
CCOC(=O)c1sc(NS(=O)(=O)c2ccc(F)cc2)nc1C -0.12%
O=S(=O)(NC1CCN(Cc2ccccc2)CC1)c1ccc2ccccc2c1 -0.58%
CCOc1cc(C(=S)N2CCCC2)ccc1O 0.51%
COC(=O)N/N=C/c1ccc(-c2cc(Cl)cc(Cl)c2)o1 42.2%
COC(=O)N/N=C/c1ccc(-c2cc(Cl)ccc2Cl)o1 -0.35%
O=C(c1ccc(F)cc1)N1CCN2C(=O)c3ccccc3C12c1ccc(Cl)cc1 (stereo not given) 73.1%
Cc1ccc(C(=O)N2CCN3C(=O)c4ccccc4C23c2ccccc2)cc1 (stereo not given) 3.84%
Cc1nc2ccccc2nc1OCc1ccc([N+](=O)[O-])cc1 1.85%
Nc1ccc(C(=O)Nc2ccco2)cc1 0.93%
Nc1c(-c2cccs2)cnc2c(-c3ccc(F)cc3)cnn12 10.8%
CCCn1c(SCC(=O)Nc2cc(C)on2)nc2c1c(=O)n(C)c(=O)n2C -0.53%
COc1ccc(S(=O)(=O)N2CCCCC2)cc1NC(=O)C1CC1 -0.43%
O=C(COC(=O)c1cnccn1)c1ccc(C2CCCCC2)cc1 1.84%
Cc1cccc(N(Cc2ccccc2)C(=O)CSC(C)C(=O)Nc2cc(C)on2)c1 (stereo not given) 15.8%
Cc1cc(NC(=O)C(C)SCC(=O)OCC(=O)N(C)c2ccccc2)no1 (stereo not given) 0.41%
CNC(=S)SCCOc1ccccc1 1.7%
COc1ccc(-n2nc(C(=O)NCC(=O)N3CCCC(C)C3)c3ccccc3c2=O)cc1 (stereo not given) 2.49%
CCC(C)NC(=O)c1cc2cc3ccc(OC)cc3nc2o1 (stereo not given) 4.45%
COc1ccc2cc3cc(C(=O)NC4CC4)sc3nc2c1 6.36%
CCc1ccccc1NC(=O)NNC(=O)CCc1ccc(OC)cc1 1.38%
COc1cccc(CNCc2cc(OC)cc(OC)c2)c1 -0.77%
CN(C)c1nc(N/N=C/c2c[nH]c3ccccc23)nc(N2CCOCC2)n1 5.13%
C(=N\Nc1nc(Nc2ccccc2)nc(N2CCOCC2)n1)/c1c[nH]c2ccccc12 38.2%
Cc1ccc(S(=O)(=O)NC2CCSC2=O)cc1C (stereo not given) 0%
Cc1sc(NC(=O)c2ccco2)c(C(c2ccncc2)N2CCOCC2)c1C (stereo not given) 6.19%
COc1cccc(C(c2c(NC(=O)c3ccco3)sc(C)c2C)N2CCOCC2)c1 (stereo not given) 0.09%
COC(=O)c1ccccc1S(=O)(=O)N1CCC(C(=O)OC(C)C(=O)NC(N)=O)CC1 (stereo not given) 1.21%
CCOc1ccc(OCCNC(=O)c2oc3ccccc3c2COC)cc1 2.63%
O=C1CCCCC1C(=O)c1cn(-c2ccc(Cl)c(Cl)c2)nn1 (stereo not given) 1.71%
N#Cc1c(N2CCCCC2)nc(N)c2c(N)nc3c(c12)CC(c1ccccc1)O3 (stereo not given) 18.6%
CN1CCN(C(=O)c2cc3nc(-c4ccccc4)cc(-c4ccccc4)n3n2)CC1 -2.59%
O=C(O)c1cc2nc(-c3ccccc3)cc(-c3ccccc3)n2n1 0.05%
CC1CCN(C(=O)c2cc3nc(-c4ccccc4)cc(-c4ccccc4)n3n2)CC1 -0.54%
O=C(c1cc2nc(-c3ccccc3)cc(-c3ccccc3)n2n1)N1CCCC1 -1.34%
COc1cc(C2C(C#N)=C(N)Oc3c2oc(CO)cc3=O)ccc1OC(C)C (stereo not given) 0.67%
Cc1c(C)c2c(OCC(=O)NCc3ccccn3)cc3c(c2oc1=O)CCC(C)(C)O3 -0.55%
Cn1c(C(O)c2ccccc2)nc(Cl)c1Cl (stereo not given) 2.93%
COc1ccc(-n2c(=O)c3ccccc3n(CC(=O)NC3CCCC3)c2=O)cc1 0.83%
C#CCOCCOCCOCCNc1nc(N2CCOCC2)nc(N2CCN(C(=O)CCCCCCCCCCNC(=O)[C@@H]([C@H](C)O)n3cc(C)nn3)CC2)n1 2.9%
C#CCOCCOCCOCCNc1nc(N2CCN(C(=O)CCCCCCCCCCNC(=O)[C@H](CCCCN)n3cc(C)nn3)CC2)nc(N2CCN(C(=O)CCCCCCCCCCNC(=O)[C@@H]([C@H](C)O)n3cc(C)nn3)CC2)n1 8.35%
CCOc1ccc(C(C)=O)cc1Cn1c(=O)oc2ccccc21 9.32%
O=c1[nH]c(C2CCN(S(=O)(=O)c3ccccc3F)CC2)nc2c1nnn2Cc1ccc(F)cc1 39%
O=c1[nH]c(C2CCN(S(=O)(=O)c3ccc(F)cc3)CC2)nc2c1nnn2Cc1ccc2c(c1)OCCO2 64.8%
Cc1ccc(Cn2nnc3c(=O)[nH]c(C4CCN(S(=O)(=O)c5ccccc5F)CC4)nc32)cc1 84.2%
O=c1[nH]c(C2CCN(S(=O)(=O)c3ccc4c(c3)OCCO4)CC2)nc2c1nnn2Cc1ccc(F)cc1 63.7%
Cc1ccc(Cn2nnc3c(=O)[nH]c(C4CCN(S(=O)(=O)c5ccc(F)cc5)CC4)nc32)cc1 13.9%
O=c1[nH]c(C2CCN(S(=O)(=O)/C=C/c3ccccc3)CC2)nc2c1nnn2Cc1ccccc1 76.1%
O=c1[nH]c(C2CCN(S(=O)(=O)c3ccccc3)CC2)nc2c1nnn2Cc1ccccc1 19.1%
O=c1[nH]c(C2CCN(S(=O)(=O)c3ccc4c(c3)OCCO4)CC2)nc2c1nnn2Cc1cccc(F)c1 67.8%
COC(=O)CC(c1ccc(C#N)cc1)n1c(C)ccc1C (stereo not given) -0.14%
Cc1ccccc1COn1nnc2ccc(S(=O)(=O)N3CCOCC3)cc21 -1.48%
O=C(NC1CCCCC1)N1CCN(c2ncccn2)CC1 2.35%
COc1ccccc1-n1c(SCC(=O)Nc2ccc(Br)cc2)nc(O)cc1=O 0.85%
COC(=O)Nc1ccc(S(=O)(=O)N(CCO)CCO)cc1 -0.61%
Cc1cccc(NC(=O)c2ccc(COc3ccc(Cl)cc3Cl)o2)n1 -0.26%
O=c1[nH]c(C2CCCN(S(=O)(=O)c3ccccc3)C2)nc2c1nnn2Cc1ccc(OC(F)(F)F)cc1 (stereo not given) 1.75%
CC(C)[N+](C)(C)CC#CC(O)(c1ccccc1)c1ccccc1 -0.2%
N#Cc1ccc(CN2CCN(C(=O)CC(NC(=O)c3ccccc3)c3ccccc3)CC2)cc1 (stereo not given) 2.31%
COC(=O)/C=C1\S/C(=N/NC(=O)c2ccc(OC)cc2)NC1=O -1.09%
C/C(N)=C(/C#N)C(=O)COC(=O)c1ccc(C#N)cc1 0.83%
C/C(N)=C(/C#N)C(=O)COC(=O)c1ccc(O)cc1 1.45%
O=C1CC(C(=O)N2CCc3ccccc32)CN1c1ccc(F)cc1 (stereo not given) 2.7%
O=C(CNC(=O)c1ccc(Cl)cc1)OCc1nc2ccccc2s1 3.12%
Cc1ccc(-c2nc3cccnc3s2)cc1NS(C)(=O)=O 0.25%
Cc1cc(-c2nc3cccnc3s2)ccc1NS(=O)(=O)c1cccs1 3.81%
CCOc1ccc(NC(=O)CN(C)S(=O)(=O)c2ccc(-c3ccc(=O)[nH]n3)s2)cc1 3.93%
CCOC(=O)c1ccc(NC(=S)N2CCSC2c2ccc(Cl)cc2)cc1 (stereo not given) 52%
CCOC(=O)c1ccc(NC(=S)N2CCSC2c2ccc(OC)cc2)cc1 (stereo not given) 11.4%
O=C(Cn1ncc2c1-c1ccccc1OC2)N1CCN(Cc2ccccc2)CC1 -1.42%
COc1ccc(C(=O)NN2CCCCC2)cc1OC 1.22%
COc1ccccc1COCC(O)CN1CCN(S(=O)(=O)c2cccc(F)c2)CC1 (stereo not given) 0.54%
Cc1ccc(NC(=O)CC(N)=S)cc1 0.37%
CC(=O)COc1ccc2c3c(c(=O)oc2c1)CCCC3 27%
O=C(O)COc1ccc2c3c(c(=O)oc2c1)CCCC3 -1.38%
O=C(O)c1ccccc1NCc1ccco1 0.7%
CC(=O)Nc1ccc(S(=O)(=O)n2cnc3cc(C)c(C)cc32)cc1 14.6%
CCc1ccc(/C(C)=N/NC(=O)CNC(=O)/C=C/c2ccccc2OC)cc1 5.6%
COc1ccc(/C(C)=N/NC(=O)CNC(=O)/C=C/c2ccccc2OC)cc1 2.31%
O=c1cc(CN2CCN(C/C=C/c3ccccc3)CC2)c2cc(O)c(-c3ccccc3)cc2o1 2.21%
CC(=O)NCCN=C(C)c1sc2ccccc2c1O 2.52%
CCCCNC(=O)CC1N=C2c3ccccc3N=C(SCC(=O)Nc3cccc(OC)c3)N2C1=O (stereo not given) 0.81%
CCCCNC(=O)CC1N=C2c3ccccc3N=C(SCC(=O)Nc3ccccc3OC)N2C1=O (stereo not given) 8.13%
Cn1ccnc1SCC(=O)Nc1cccc(S(=O)(=O)N2CCCCC2)c1 5.08%
O=C(Nc1nc(-c2ccc(Cl)cc2Cl)cs1)C1CCCO1 (stereo not given) 7.12%
